Compounds without any hit were thinned out: in the full panel of roughly 83,000, 20% have a hit.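 Testing used 96-well plates and a 48-hour single-concentration exposure. Example: -40 means 40% of the starting cells died.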 The source made the active and inactive calls. The calls were made as follows: active = growth percent below 10; inactive = the rest.
The compounds below were run on UACC-257 melanoma (assay: NCI-60 one-dose screen, 48 h (100 = growth as untreated, 0 = no growth, -100 = all killed)). Settings: 10 µM.

Row | Compound | growth
1 | O=C(O)c1ccc(-n2c(=O)c3ccccc3c3ccccc3c2=O)cc1 | 102% (inactive)
2 | Cc1nn(-c2ccc(Cl)cc2)c(=O)n1CCOc1ccccc1Cl | 105% (inactive)
3 | CC(C)(C)OC(=O)N[C@@H](Cc1ccccc1)C(=O)N(Cc1ccccc1)C1(C(=O)NCc2ccccc2)CCN(Cc2ccccc2)CC1 | 24.2% (inactive)
4 | COc1ccc(C(=O)c2cc(OC)c(OC)c(OC)c2)cc1/C=C/C(=O)c1ccc(OC)c(OC)c1 | 49.1% (inactive)
5 | CCCCNC(=O)NS(=O)(=O)c1ccc(N2N=C(c3ccc(C)cc3C)CC2c2ccc(OC)cc2)cc1 (centres undefined) | 72.5% (inactive)

The compounds below were run on M14 melanoma in the same assay as above. Settings: 10 µM unless noted.

Row | Compound | growth
6 | C[C@]12CC[C@@H]3c4cc(O)c(O)cc4CC[C@H]3[C@@H]1CC[C@@H]2O | 23.4% (inactive)
7 | CCCOC(=O)C1(O)CCCC1 | 107% (inactive)
8 | COC1=CC(c2ccc[nH]2)=N/C1=C\c1[nH]c(C)c(C(=O)CCCCC(=O)NCc2ccccc2)c1C | 36.2% (inactive)
9 | O=C(NNC(=S)Nc1ccccc1)c1ccccn1 | 25.3% (inactive)
10 | COc1cc(NC(=O)CCl)ccc(=O)c1 | 78.6% (inactive)
11 | COc1ccc(S(=O)(=O)N2CCN(c3cc4c(cc3F)c(=O)c(C(=O)O)cn4C3CC3)CC2)c(OC)c1 | 92.5% (inactive)
12 | COc1ccc(Cn2cc(COc3cc(/C=C/C(=O)c4cc(OC)c(OC)c(OC)c4)ccc3OC)nn2)cc1 | 90.9% (inactive)
13 | COc1cc(C(=O)OCCCCCCCCCCC[P+](c2ccccc2)(c2ccccc2)c2ccccc2)ccc1O | -24.5% (active)
14 | CC(C(=O)n1cc(-c2ccccc2)c(-c2ccccc2)c1)c1ccccc1 (centres undefined) | 108% (inactive)
